Measured values from PubChem BioAssay AID463183 (Sanford-Burnham Center for Chemical Genomics, 2010).
Some of the results follow. Activity calls are given as the source filed them.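 Rule for the calls: active = inhibition of lipid droplet metric at least 50%, with more than 300 cells in each of four replicates; inconclusive = wells under 300 cells, flagged as toxic or low count; inactive = the rest.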

Test: blockers of oleate-driven lipid droplets in liver cells – imaging, AML12 mouse hepatocytes, single concentration, high-content, confirmation (AID 463183);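 for cell count: cells counted after overnight compound exposure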;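 for inhibition: plate controls were DMSO with oleic acid for no effect and 5 µM Triacsin-C for full effect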
Settings: BODIPY lipid droplet imaging, at 5.2 µM, droplets induced with 100 µM oleic acid; cell count: measured here: cell count, cytotoxicity; inhibition: stronger effect = higher value

| Structure (SMILES) | cell count | inhibition |
| --- | --- | --- |
| COCCCNC(=O)CN1C(=O)CSc2ccc(S(=O)(=O)N3CCOCC3)cc21 | 1530 cells | -1.8% (inactive) |
| CCCN(CCC)c1nc2c(C)cccn2c(=O)c1/C=C1/SC(=S)N(Cc2ccco2)C1=O | 1560 cells | 51.2% (inactive) |
| Cn1c(=O)[nH]c(=O)c2c1nc(N1CCN(C(c3ccccc3)c3ccccc3)CC1)n2CCO | 1570 cells | 78.2% (active) |
| Cc1cc(NC(=O)CSc2nc(C(C)C)nc3sc4c(c23)CCC(C)C4)no1 (configuration not stated) | 1700 cells | 105% (active) |
| CN(C)c1ccc(Nc2c3c4c(cccc4n(C)c2=O)C(=O)c2ccccc2-3)cc1 | 1580 cells | 14.8% (inactive) |
| CC(C)(C)NC(=O)Cn1cnc2cc([N+](=O)[O-])ccc2c1=O | 1630 cells | 21.8% (inactive) |
| Cc1ccc(N2C(=O)C(NC(=O)c3c(F)cccc3F)(C(F)(F)F)C3=C2CC(C)(C)CC3=O)cc1 (configuration not stated) | 1590 cells | 87.5% (active) |
| CCCCN1C(=O)/C(=C/C=C2/C=Cc3ccccc3N2CC)SC1=S | 1580 cells | -4.78% (inactive) |
| CC(NC(=O)c1cccc2ccccc12)c1ccc2c(c1)CCCC2 (configuration not stated) | 1640 cells | 98.5% (active) |
| CCCN(CCC)c1ccc(C(O)c2nnc(-c3ccccc3)o2)cc1 (configuration not stated) | 1610 cells | 106% (active) |
| COc1ccc(Cl)cc1NC(=O)CN(C)C(=O)CCCc1c[nH]c2ccccc12 | 1450 cells | 85% (active) |
| CCOC(=O)C1=C(CC)OC(N)=C(C#N)C1c1ccc(F)cc1F (configuration not stated) | 1680 cells | 10.3% (inactive) |
| COc1cccc(/C=C(/CC(=O)Nc2ccc(N3CCOCC3)cc2)c2nc3ccccc3s2)c1 | 1580 cells | 94.7% (active) |
| CCOc1ccc(CCNC(=O)CCc2nnc3ccc(N4CCCC4)nn23)cc1OCC | 1650 cells | 100% (active) |
| O=C(CN1CCc2cc3c(cc2C1)OCCCO3)Nc1ccccc1 | 1530 cells | 15.8% (inactive) |
| CCCc1ccc(-c2csc(NC(=O)Cc3cccs3)n2)cc1 | 1560 cells | 104% (active) |
| O=[N+]([O-])c1ccccc1N/N=C1\CCc2ccccc21 | 1520 cells | 31.2% (inactive) |
| COc1ccc(C(C(=O)NC(C)(C)C)N(Cc2ccc(F)cc2)C(=O)CCC(=O)Nc2cc(C)on2)cc1 (configuration not stated) | 1630 cells | 108% (active) |
| CCOc1ccc(CCNC(=O)Nc2ccccc2)cc1OCC | 1550 cells | 109% (active) |
| COc1ccc(/C=C(\NC(=O)c2ccc(OCC(C)C)cc2)C(=O)OCc2ccco2)cc1 | 1460 cells | 91.6% (active) |
| COc1ccc(OC)c(-c2csc(-c3cccs3)n2)c1 | 1580 cells | 13.4% (inactive) |
| CCc1ccc(NC(=O)C(C)OC(=O)/C=C/c2cccc([N+](=O)[O-])c2)cc1 (configuration not stated) | 1510 cells | 48% (inactive) |
| Cc1c(C(=O)NCc2ccccc2)cnn1-c1ccccc1 | 1670 cells | 26.9% (inactive) |
| COc1cc(/C=N/NC(=O)Nc2ccccc2)ccc1OCCOc1ccccc1C | 1640 cells | -21.6% (inactive) |
| O=C1Nc2ccc(Br)cc2/C1=N/N=C/C1=C(N2CCOCC2)C(=C\c2ccccc2)/CC1 | 1660 cells | 65.8% (active) |
| Cc1cc(C(=O)NC2CCCc3c2cnn3-c2cccc(C)c2C)c(C)o1 (configuration not stated) | 1560 cells | 78.5% (active) |
